The subject of the assay is HepG2. Description: GSK_TCMDC: Percent inhibition of human HepG2 cell line. Test compounds present at 10uM. In kind it is functional.
`COc1ccc(NC(=O)CCNc2cc(C)nc(NCc3cccc(C)c3)n2)cc1.O=C(O)C(F)(F)F`: the Inhibition is recorded as 14%. `COc1cc(Br)c(S(=O)(=O)n2cc(CN3CCC(N)CC3)c3cc(Cl)ccc32)cc1OC.O=C(O)C(F)(F)F` registered an Inhibition of 27%.

With `CCCc1ccccc1OCC(O)CN(C1CCCC1)C1CCCC1.Cl` (stereo not given), the Inhibition turned out to be 49%. `O=C(CCCCCNC(=O)c1ccc(O)c(-c2ccc(Cl)c(Cl)c2)c1)NCc1cccc2ccccc12` returned an Inhibition of 2%. For `CC(C)Cc1cn(-c2nc(C(=N)N)cs2)c2cc(Cl)ccc12` the value was 98%; for `O=C(Nc1cccc(-c2ccc(-c3nc4cc(F)ccc4[nH]3)cc2)c1)c1ccoc1`, 39%; for `CC(=O)O.CCc1cc2c(cc1CC)CC(NC[C@@H](O)c1ccc(O)c3[nH]c(=O)ccc13)C2`, 0%. For `CN(C)c1cc(NC(=O)Nc2ccccc2)c2ccccc2n1` the value was 11%; for `COC(=O)CNC(c1ccccc1)c1cc(Br)ccc1NC(=O)c1ccccc1Br` (stereo not given), 10%. As for `O=C(COc1ccccc1Cl)N1CCc2cc3nccc(N4CCN5CCC[C@H]5C4)c3cc21`, the Inhibition is on record as 4%. Turning to `O=C(/C=C/c1ccc(Cl)c(Cl)c1)NCCCCCN1CCC(c2c[nH]c3ccc(O)cc23)CC1`, the Inhibition came out at 20%. Then `COc1ccc(CC2(c3ccc(F)cc3)N=C(N)N(CCCc3ccc4c(c3)OCO4)C2=O)cc1.O=C(O)C(F)(F)F` (stereo not given), with 60%; and `Cc1cc(-c2cccc(CNC3CCN(C)CC3)c2)ccc1S(=O)(=O)NC1CCC1.O=C(O)C(F)(F)F`, with 33%; and `O=C(O)C(F)(F)F.O=C1OC(c2ccccc2)(c2ccccc2)CN1CC1CCN(Cc2ccc(O)c(Cl)c2)CC1`, with 26%. Consider `Cc1ccc(C(=O)Nc2ccc(C)c(OC3CCN(CCC(C)C)C3)c2)cc1.O=C(O)C(F)(F)F` (stereo not given), for which the Inhibition came to 6%. For the compound `CCOc1cc(Cc2cnc(N)nc2N)cc(OCC)c1-n1cccc1` [EPIROPRIM], the Inhibition was 0%. Then `CC1CCN(C(=O)C(Cc2c[nH]c3ccccc23)NS(=O)(=O)c2ccc(Cl)cc2)CC1` (stereo not given), with 0%; and `COc1ccc(Nc2nccc(N3CCC(NC(=O)c4cccc(C#N)c4)C3)n2)cc1` (stereo not given), with 6%; and `NC1=NC(c2ccccc2)(c2ccccc2)C(=O)N1C1CCCCC1.O=CO`, with 13%. Then `Cc1cc(=NN=CC=Cc2ccccc2)c2cc(F)ccc2[nH]1`, with 8%; and `Cc1cc(NCCC(=O)NCCc2ccccc2)nc(NCCc2ccc(F)cc2)n1.O=C(O)C(F)(F)F`, with 0%; and `COc1cc(NC(=O)/C=C/c2ccccc2Cl)cc(OCCN2CCC(O)(c3ccccc3)CC2)c1.O=C(O)C(=O)O`, with 48%. `Cl.O=C(Nc1ccc(C(=O)Nc2cccc(C3=NCCN3)c2)cc1)Nc1ccc(C2=NCCN2)cc1`: the Inhibition was found to be 0%. For `O=C(N[C@H]1CCN(Cc2ccc(OCCCN3CCCCC3)cc2)C1)c1ccc(Cl)c(Cl)c1` the value was 27%. The compound `Cn1cnc2nc(NCCc3ccccc3)nc(NCc3cccc4ccccc34)c21` displayed an Inhibition of 16%. For `NCc1cccc(-c2ccc(CNC3CCN(Cc4ccccc4)CC3)cc2)c1.O=C(O)C(F)(F)F` the value was 2%. For `CCCN1CCN(Cc2ccc(-c3ccc(-c4nc5ccccc5[nH]4)s3)cc2)CC1` the value was 29%; for `FC(F)(F)c1cccc(Nc2nc3ccccc3nc2Nc2cccc(C(F)(F)F)c2)c1`, 45%; for `Cc1ccc(NC(=O)c2ccc(CN3CCCN(CC4CCCCC4)CC3)cc2)cc1.O=C(O)C(F)(F)F`, 41%. `CC(C)COc1ccc(Cl)cc1Cc1ccc(-c2nc3ccc(F)cc3[nH]2)o1` registered an Inhibition of 35%.

Regarding `CCN(CC)/C(=N/C(=N)NCc1cccc(Cl)c1)NCCCCCCN/C(=N\C(=N)NCc1cccc(Cl)c1)N(CC)CC`, the Inhibition came to 17%. For `Cn1c(-c2ccccc2)cc2c3c(=O)cc(C(F)(F)F)[nH]c3ccc21` the value was 21%. Then `CN(C)C(=O)CN1CCN(c2ncnc(N3CCc4c([nH]c5ccccc45)[C@@H]3c3ccc4c(c3)CCO4)n2)CC1`, with 12%; and `Cl.Nc1c2ccccc2nc2cc([N+](=O)[O-])ccc12`, with 92%. The compound `Cc1cc(NC(=O)Nc2ccc3ncccc3c2)c2ccccc2n1` displayed an Inhibition of 6%. The compound `Cc1ccc(NC(=O)NC2CCN(CCCCCNC(=O)/C=C/c3ccc(Cl)c(Cl)c3)CC2)cc1` came in with an Inhibition of 41%.

Consider `COc1ccc(C2CC(c3cccs3)=NN2C(=O)c2ccccc2)cc1OC` (stereo not given), for which the Inhibition is recorded as 5%. In turn, `COc1cc2nc(N3CCC(NC(=O)c4cccc(N(C)C)c4)CC3)nc(N)c2cc1OC.O=C(O)/C=C\C(=O)O` came in with an Inhibition of 6%.

The compound `COc1ccc(-c2cccc(NC(=O)c3cccc(C#N)c3)c2)cc1CNC(C)C.O=C(O)C(F)(F)F` came in with an Inhibition of 22%.

Turning to `COc1ccc(-c2ccc(NC(=O)c3ccc(C#N)cc3)cc2)cc1CN(C)CCN(C)C.O=C(O)C(F)(F)F`, the Inhibition came out at 28%.

As usually defined, the Inhibition is the percentage by which the read-out fell short of the control. Read a high Inhibition as a response far below the control.
